Experimental data reported in PubChem BioAssay (NCI).
The panel holds about 83,000 compounds, 20% with a hit somewhere; the sample as a whole holds those more often.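 Negative percent growth values reflect cell death: -40 means 40% of the cells present at the start died, and -100 means all died.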 A number with no mark means an inactive call. Active and inactive are the calls of the source. Rule for the calls: active = growth percent below 10; inactive = the rest.

Experiments:
Test in all cases: NCI-60 one-dose screen, 48 h (100 = growth as untreated, 0 = no growth, -100 = all killed)
Conditions in all cases: 10 µM unless noted
SK-MEL-2 melanoma = test system: SK-MEL-2 melanoma
EKVX NSCLC = test system: EKVX NSCLC
SN12C renal = test system: SN12C renal
UO-31 renal = test system: UO-31 renal
TK-10 renal = test system: TK-10 renal
ACHN renal = test system: ACHN renal
CAKI-1 renal = test system: CAKI-1 renal
A498 renal = test system: A498 renal
CCRF-CEM leukemia = test system: CCRF-CEM leukemia
MOLT-4 leukemia = test system: MOLT-4 leukemia

Row | SMILES | growth (SK-MEL-2 melanoma) | growth (EKVX NSCLC) | growth (SN12C renal) | growth (UO-31 renal) | growth (TK-10 renal) | growth (ACHN renal) | growth (CAKI-1 renal) | growth (A498 renal) | growth (CCRF-CEM leukemia) | growth (MOLT-4 leukemia)
1 | CCCCCN1C(=O)/C(=c2\sc3n(c2=O)C2C(NN=3)N(CC)C(=O)N2CC)c2ccccc21 (stereo not given) | 21.3% | 26.3% | -50.5% (active) | -40.8% (active) | 19.9% | 2.83% (active) | 7.55% (active) | -27.8% (active) | -15.6% (active) | 4.79% (active)
2 | CCNCCNc1cc(-c2ccc(C(F)(F)F)cc2)c(C#N)c2nc3ccccc3n12 | -47.6% (active) | -66% (active) | -62% (active) | -88.3% (active) | -67.3% (active) | -88.8% (active) | -96.9% (active) | -88.4% (active) | -42.9% (active) | -32.7% (active)
3 | CCCCCCC12CCC(=O)N1CCc1cncn12 (stereo not given) | 108% | 99.9% | 102% | 109% | 92.5% | 109% | 109% | 99.2% | 95.4% | 104%
4 | CCN(CC)S(=O)(=O)c1ccc(S(=O)(=O)N2CCC[C@@H](C(=O)N3CCN(c4nc(C(C)C)no4)CC3)C2)cc1 | 94.6% | 55.1% | 84.9% | 58.6% | 74.5% | 68.5% | 58.4% | 6.31% (active) | 63.7% | 61.1%
5 | Nc1ncnc2c1C(c1ccc(Br)cc1)c1sc3c(F)cccc3c1O2 (stereo not given) | 110% | 69.3% | 104% | 64.2% | 119% | 93.7% | 79.4% | 114% | 97.8% | 101%
6 | CCOC(=O)c1ccc(NC(=O)c2nc(-c3cc(OC)c(OC)c(OC)c3)n(-c3ccc(Cl)cc3)n2)cc1 | 85.9% | 94% | 85.2% | 58.8% | 93.3% | 94.1% | 80.7% | 86% | 90% | 81.8%
7 | CC1(C)CC(=O)C2=C(C1)N(c1ccc(OC(F)(F)F)cc1)C(N)=C(C#N)C2c1ccc(Br)cc1F (stereo not given) | 88.6% | 82% | 58.7% | 70.3% | 119% | 41.1% | 50.3% | 31.4% | 85.6% | 63%
8 | NC(=O)C(=O)c1ccccc1NC=O | 112% | 101% | 96.6% | 60.9% | 107% | 94.8% | 75.2% | 120% | 99.1% | 108%
9 | O=C1/C(=C\c2ccc3nccnc3c2)SC(=S)N1CCc1ccc(O)cc1 | 97.1% | 100% | 86.9% | 49.7% | 67.8% | 94% | 78.9% | 83.1% | 79% | 106%
10 | COc1ccc(C(=O)Nc2cccc(-c3cc(=O)c4c(OC)c(OC)c(OC)cc4o3)c2)cc1 | 61.3% | 77.3% | 50% | 26.5% | 76.7% | 47% | 57.4% | 69.3% | 27.5% | 23.3%
11 | CCN(CC)CCn1c2ccc(O)cc2c2sc3cc(O)ccc3c(=O)c21 | 57.9% | 48.8% | 20.9% | 26% | 64.9% | 3.32% (active) | 43.5% | 41.6% | 14.6% | 9.25% (active)
12 | N#Cc1c(-c2ccc(Cl)cc2)c(C#N)c2c(C#N)c(N)nn2c1N | 93.1% | 68.3% | 87.8% | 67.1% | 83.8% | 87.7% | 71.6% | 78.2% | 73.9% | 79.4%
13 | Cc1ccc(C(=O)c2ccc(CC(=O)N/N=C/c3ccccc3O)n2C)cc1 | 89.6% | 82.8% | 89.8% | 40.6% | 85.1% | 53.2% | 64.5% | 82% | 54.1% | 74%
14 | CC(C)c1ccc(C(=O)Nc2nc3ccc(O)c(CN(C)C)c3s2)cc1 | 102% | 95.8% | 90.7% | 91.2% | 99.6% | 81.6% | 65.4% | 72.3% | 73.5% | 62.7%
15 | Cc1ccc2c(c1)=C/C(=C\c1cc(-c3ccccc3)oc1O)C(=O)N=2 | 114% | 92.6% | 106% | 100% | 97.6% | 105% | 91.1% | 96.6% | 100% | 90.6%
16 | C=C(C)[C@@H]1CC[C@]2(C(=O)N3CCOCC3)CC[C@]3(C)[C@H](CC[C@@H]4[C@@]5(C)C/C(=C/c6ccncc6)C(=O)C(C)(C)[C@@H]5CC[C@]43C)[C@@H]12 | 72.2% | 60.8% | 62.6% | 52.6% | 91% | 58.4% | 56.8% | 68.9% | 31.7% | 30.3%
17 | O=S(=O)(NCCCNc1nccc(-c2c(-c3ccc(F)c(O)c3)nc3occn23)n1)c1ccc(Cl)cc1 | 25.6% | 65.6% | 59.5% | 36.4% | 103% | 56.3% | 41.7% | 84.9% | 47.9% | 48.9%
18 | O=C1Nc2ccccc2/C1=C/c1nc2ccccc2c(=O)[nH]1 | 103% | 80.6% | 89.5% | 64.4% | 181% | 91.9% | 84.2% | 102% | 55.8% | 86%
19 | Cc1cccc(/C=C2\CN(C(=O)OC(C)(C)C)C/C(=C\c3cccc(C)c3)C2=O)c1 | 95.3% | 93.4% | 95.4% | 69% | 96.1% | 84% | 73.5% | 93.9% | 8.66% (active) | 51.8%
20 | Cn1cc(C(=O)c2nc(-c3c[nH]c4ccccc34)no2)c2cc(F)ccc21 | 26.9% | 57.5% | 59.5% | 42.4% | 57.6% | 49.6% | 32.9% | 25.3% | 23.9% | 38.9%
21 | CCOC(=O)n1cc(-c2nonc2-c2cn(C(=O)OCC)c3ccc(Br)cc23)c2ccccc21 | 87.5% | 73.3% | 88.1% | 46.9% | 90.8% | 64.5% | 60.1% | 82.3% | 87.7% | 72.2%
22 | Oc1c(I)cc(I)cc1CNCc1ccccn1 | 35.7% | 25.9% | 38.4% | 5.01% (active) | 23.4% | 24.6% | 15.4% | 62.4% | 23.6% | 16.2%
23 | Cc1cc(=O)n(C(=O)Nc2ccccc2Cl)c2cc(O)ccc12 | 118% | 108% | 98.5% | 76.9% | 101% | 100% | 92.3% | 109% | 93.9% | 110%
24 | COC(=O)CC[C@H](C)[C@H]1CC[C@H]2[C@@H]3CC[C@@H]4CC5(CC[C@]4(C)[C@H]3CC(=O)[C@]12C)Nc1ccccc1NC5=NC(C)(C)C (stereo not given in full) | 90.9% | 87.5% | 87.9% | 88.7% | 97.4% | 86.4% | 59.2% | 63.5% | 54.7% | 54.6%
25 | COc1ccc(C/C(C)=C(/c2ccc(OCCN(C)C)cc2)c2ccc(OC(=O)NCc3ccccc3)cc2)cc1 | 90.5% | 72.2% | 74.2% | 46.4% | 78.5% | 90.9% | 67.1% | 85.7% | 47.2% | 37.3%
26 | O=C(CN1CCCCC1)Nc1nc(-c2cc3ccccc3oc2=O)cs1 | 112% | 96.1% | 96.1% | 82.9% | 138% | 100% | 95.9% | 97.3% | 102% | 98.9%
